# Source: PubChem BioAssay AID743318 (Broad Institute, 2014)
# Results with a measured potency or affinity are listed apart. Unmarked numbers belong to inactive results. Active and inactive are the calls of the source.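 The calls were made as follows: active = cytotoxic signal drop whose half-maximal concentration is at most twice the top valid dose; inconclusive = flat drop between 30% and 70%, or poor fit; inactive = the rest.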
# Test: A549 cell cytotoxicity, dose response, cytotoxicity control, plate reader, dry powder, set 7 (AID 743318)
# Conditions: A549 viability, CellTiter-Glo ATP luminescence, 72 h; series mostly up to 26 µM; activity change, negative = cytotoxic: at the top concentration
SMILES,"activity change, negative = cytotoxic [%]",outcome
Cc1ccc(C(C)C)c(OCCn2c(=S)[nH]c3ccc(F)cc32)c1,-2.56,–
CC(C)(C)c1ccc(OCCn2c(=S)[nH]c3ccccc32)cc1,18.4,–
COCc1nc2ccccc2n1CCOc1ccc(C(C)(C)C)cc1,16.1,–
Cc1ccc(C(C)C)c(OCCn2c(=S)[nH]c3c(F)cccc32)c1,10.1,–
Cc1ccc(C(C)C)c(OCCn2c(=S)[nH]c3ccccc32)c1,–,inactive
Cc1ccc2c(c1)[nH]c(=S)n2CCOc1ccccc1,–,inactive
O=c1[nH]c2ccccc2n1CCOc1ccccc1,22.5,–
Cc1ccc(OCCn2c(=S)[nH]c3ccccc32)cc1,9.56,–
S=c1[nH]c2ccccc2n1CCOc1ccc(Cl)cc1,-23.8,–
Fc1cccc2c1[nH]c(=S)n2CCOc1ccccc1,–,inactive
Fc1ccc2c(c1)[nH]c(=S)n2CCOc1ccccc1,–,inactive
c1ccc(OCCn2cnc3ccccc32)cc1,-11.2,–
Cc1ccc(C(C)C)c(OCCn2c(=S)[nH]c3ccc(Cl)cc32)c1,-15.5,–
COc1ccccc1OCCn1c(=S)[nH]c2ccccc21,16.9,–
Cc1ccc(C(C)C)c(OCCn2c(=S)[nH]c3cccc(C)c32)c1,-17.9,–
Fc1ccccc1OCCn1c(=S)[nH]c2ccccc21,21.2,–
CCOc1ccc(OCCn2c(=S)[nH]c3ccccc32)cc1,1.48,–
Cc1ccc(OCCn2cnc3ccccc32)cc1,31.7,–
Cc1cccc(OCCn2c(=S)[nH]c3cc(F)ccc32)c1,–,inactive
S=c1[nH]c2ccccc2n1CCOc1ccccc1,-16.9,–
S=c1[nH]c2ccccc2n1CCOc1ccccc1Cl,6.89,–
Cc1cccc(OCCn2c(=S)[nH]c3ccc(C(F)(F)F)cc32)c1,-24.1,–
COc1cccc(OCCn2c(=S)[nH]c3ccccc32)c1,9.38,–
Cc1ccc(C(C)C)c(OCCn2c(=S)[nH]c3c(C)cccc32)c1,-0.991,–
Cc1cccc2[nH]c(=S)n(CCOc3ccccc3)c12,8.58,–
